Hits are enriched below; roughly 8.1% of the tested compounds scored in any of these assays.
KB-3-1 tox = kills parental KB-3-1 adenocarcinoma cells; KB-3-1 viability, CellTiter-Glo ATP luminescence, 72 h; Potency, µM (top dose mostly 46.1 µM), usual class: cytotoxic; 1.4% of 400,000 active; AID 1347075; further: on the % scale 0 is the no-effect control and ±100 the full control effect; nearly all actives have a fitted effect of over 60% in size
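Cytotoxicity in the drug-sensitive parental line KB-3-1 was scored as loss of CellTiter-Glo luminescence following 72 h incubation with compound. Values come from curve fitting of normalized concentration-response data.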
ELG1 DNA repair = blocks ELG1-dependent DNA repair in HEK293T cells. Potency, µM (titrated, usually from 46.1 µM), without a hit: top-dose activity change, negative = inhibition, usual class: inhibitors. 2.3% of 330,000 active. HEK293T ELG1-luciferase reporter, luminescence, 16 h; DNA damage induced by 5-fluorouridine. AID 504467; further: on the % scale 0 is the no-effect control and ±100 the full control effect; nearly all actives have a fitted effect of over 55% in size
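In this reporter screen, reduction of luminescence relative to DMSO vehicle indicated activity. Compounds and 5-fluorouridine were added together to 2,000 cells per well, incubated for 16 hr at 37 °C, then developed with ONE-Glo.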
SW480 rerep = induces DNA re-replication in SW480 colon adenocarcinoma cells | SW480 DNA re-replication, Hoechst DNA content imaging, 48 h | Potency, µM (titrated, usually from 46.1 µM), for inactives: top-dose re-replication activation, actives largely listed as activators | 1.8% of 340,000 active; further: % of control where 0% means no effect; nearly all actives have a fitted effect of over 55% in size
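SW480 cells exposed to compounds for 48 hr at 37 C, 5% CO2, then Hoechst-stained 40 min. Nuclear DNA content imaged by fluorescence scanning (405 nm excitation, 500-530 nm emission); re-replication scored as increased high-intensity nuclei.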
MCF10A rereplic = DNA re-replication induction in MCF 10a cells. Potency, µM (doses to about 46.1 µM), inactives show at the top dose activity, positive = re-replication, hits mostly activators. 2.9% of 350,000 active. MCF 10A DNA re-replication, Hoechst nuclear intensity, 48 h. AID 624296; further: % of control where 0% means no effect; nearly all actives have a fitted effect of over 50% in size
KB-V1 MDR tox = kills drug-selected multidrug resistant KB-V1 cells. KB-V1 MDR cells viability, CellTiter-Glo, 72 h. Potency, µM (series often up to 46.1 µM), most hits filed as cytotoxic. 3.4% of 400,000 active. AID 1347076; further: on the % scale 0 is the no-effect control and ±100 the full control effect; nearly all actives have a fitted effect of over 60% in size
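Readout: CellTiter-Glo luminescence, 10 min after addition. Cells: KB-V1 MDR subline, 72 h at 37 degrees C with compound. Analysis: corrected, normalized data fitted to concentration-effect curves.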
* hit, by the source's call; i = inactive; ? = inconclusive; . = no result shown; ! = a repeat was not active. The call rests on the fitted dose curve; in most records, active means well fitted curve in the direction sought with a large enough effect; inconclusive means small, poorly fitted or top-dose-only effect, or another doubt; inactive means no such curve, though single readings can be large; an effect the other way counts as inactive or inconclusive. Potency means the concentration at half of the fitted maximal effect.

SMILES	KB-3-1 tox	ELG1 DNA repair	SW480 rerep	MCF10A rereplic	KB-V1 MDR tox
Cn1c(=O)c2c3c(sc2n2c(SCC(N)=O)nnc12)CC(C(C)(C)C)CC3 (configuration not stated)	i	23.1µM*	0.0%	17.7%	i
Cc1ccccc1NC(=O)c1nc(S(C)(=O)=O)ncc1Cl	i	?	?	?	i
COc1cccc(NC(=O)Cn2c(=O)n(CCc3ccc(OC)c(OC)c3)c(=O)c3ccccc32)c1	i	.	.	.	i
O=c1[nH]nnc2sc3c(c12)CCCC3	i	13µM*	-4.1%	1.2%	?
COc1ccc(NC(=O)CSc2nnc3ccc(-c4ccncc4)nn23)cc1	i	8.2µM*	-10.6%	17.1%	?
CCCCN(Cc1ccccc1)S(=O)(=O)c1cc(Br)cc2c1N(C(C)=O)C(C)C2 (configuration not stated)	i	?	-1.0%	2.4%	20.6µM*
Cc1ccc(N(Cc2cccs2)C(=O)c2ccccc2Cl)cc1	i	.	.	.	i
COc1ccc2c(c1)CCc1c(C(=O)Nc3cc(OC)c(Cl)cc3OC)noc1-2	i	.	.	.	i
O=C(NNC(=S)Nc1cccc(C(F)(F)F)c1)c1ccc(Cl)cc1Cl	?	-11.6%	?	13µM*	18.4µM*
Cc1ccccc1OCc1n(CC(=O)OC2CC(C)CCC2C(C)C)c2ccccc2[n+]1C (configuration not stated)	?	11.6µM*	?	1.84µM*!	i
CCOC(=O)c1c(C)oc2nc(C)nc(NCc3ccccc3OC)c12	i	.	.	.	i
CCCCCC(O)(c1ccc(OCC)cc1)C(CN1CCOCC1)c1ccccc1 (configuration not stated)	?	?	25.9µM*	?	?
O=C(NCCc1nc2ccccc2n1CCCOc1ccccc1)C1CCCCC1	i	.	.	.	i
COc1ccc2c(c1OC)C(=O)N1c3cccc(Cl)c3C(=O)OC21 (configuration not stated)	i	-0.5%	0.651µM*	1.3µM*	i
CC(=O)c1sc(-c2ccccc2)cc1NS(=O)(=O)c1ccc(C)cc1	i	-17.7%	?	11.6µM*	?
Cc1ccc(C(=O)N(CC(=O)NC2CCCC2)c2ccccc2Cl)s1	i	-5.4%	0.0%	-2.5%	?
O=C(NCCOC(=O)c1ccc(C(=O)OCCNC(=O)c2cccnc2)s1)c1cccnc1	i	23.0%	-9.1%	-3.6%	i
Cc1ccc(NC(=O)c2ccc(NC(=O)c3ccccc3)cc2)cc1C	23.1µM*	?	?	24.1%	18.4µM*
CCNS(=O)(=O)c1ccc(CCC(=O)N2CCN(C(=O)OCC)CC2)cc1	i	-10.2%	-3.9%	-2.5%	i
CN(C)c1ccc(C(c2ccc(N(C)C)cc2)C(O)c2ccccc2)cc1 (configuration not stated)	i	.	-2.5%	22.7%	16.4µM*
CC(C)CC(=O)/C(=C\c1ccc(Cl)cc1Cl)n1cncn1	?	20.6µM*	6.51µM*	4.61µM*	i
CC12CCC=CC1=C(C=O)C1C2CCC2(C)C(O)CCC12 (configuration not stated)	18.4µM*	.	26.0%	?	?
OC[C@@H]1[C@@H](c2ccc(Cl)cc2)C(c2ccccc2)=NN1c1ccccc1	i	14.5%	23.1µM*	2.06µM*	i
S=C(Nc1ccccc1)N1CCC(Cc2ccccc2)CC1	11.6µM*	-15.7%	-3.4%	12.9%	i
NC(=O)C1CCN(CC(=O)Nc2ccccc2Sc2ccccc2)CC1	i	6.3%	-78.8%	?	20.6µM*
Cn1c(=O)c(C(=O)NC2CCCCCCC2)c(O)c2ccccc21	i	6.6%	-1.9%	0.1%	20.6µM*
O=C(O)CSc1ncccc1C(=O)O	i	-4.5%	6.4%	9.2µM*	i
O=C(Cc1ccccc1)NC1CC(=O)N(c2ccc3c(c2)OCCO3)C1 (configuration not stated)	i	.	.	.	i
COC(=O)c1ccc(-n2c(/C=C\c3cccc(Br)c3)nc3ccccc3c2=O)cc1	13µM*	.	.	.	?
